Measurements taken from the supplement of paper PMC12819154, “High-throughput peptide-centric local stability assay extends protein–ligand identification to membrane proteins, tissues and bacteria” (Nature Structural & Molecular Biology, 2025).

Compound: Nc1ncnc2c1ncn2[C@@H]1O[C@H](COP(=O)(O)OP(=O)(O)OP(=O)(O)O)[C@@H](O)[C@H]1O [adenosine 5'-triphosphate]
Test: log2 fold change of tryptic peptide abundance, ligand vs vehicle (limited proteolysis) (log2 ratio); higher = more trypsin-susceptible (destabilized)
Settings: ligand concentration: 5 mM; sample: E. coli desalted lysate; replicate design: treated before aliquoting
Method: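 HT-PELSA: desalted E. coli K-12 BW25113 lysate (with 12 mM MgCl2) incubated with 5 mM ATP (pH 7) or water for 30 min at 25 C, then a 4 min trypsin pulse at 22 C. Peptides were quantified by DIA-MS (4 replicates). Value is the peptide log2 fold change (treated/control); negative = stabilized. Scale: negative = ligand-stabilized region.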
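Further: lysate desalted by size exclusion to strip endogenous ATP, peptide intensities built from DIA-NN precursor signals, and peptides missing any value discarded before comparison.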

UniProt P09546, sequence (P09546 whole entry): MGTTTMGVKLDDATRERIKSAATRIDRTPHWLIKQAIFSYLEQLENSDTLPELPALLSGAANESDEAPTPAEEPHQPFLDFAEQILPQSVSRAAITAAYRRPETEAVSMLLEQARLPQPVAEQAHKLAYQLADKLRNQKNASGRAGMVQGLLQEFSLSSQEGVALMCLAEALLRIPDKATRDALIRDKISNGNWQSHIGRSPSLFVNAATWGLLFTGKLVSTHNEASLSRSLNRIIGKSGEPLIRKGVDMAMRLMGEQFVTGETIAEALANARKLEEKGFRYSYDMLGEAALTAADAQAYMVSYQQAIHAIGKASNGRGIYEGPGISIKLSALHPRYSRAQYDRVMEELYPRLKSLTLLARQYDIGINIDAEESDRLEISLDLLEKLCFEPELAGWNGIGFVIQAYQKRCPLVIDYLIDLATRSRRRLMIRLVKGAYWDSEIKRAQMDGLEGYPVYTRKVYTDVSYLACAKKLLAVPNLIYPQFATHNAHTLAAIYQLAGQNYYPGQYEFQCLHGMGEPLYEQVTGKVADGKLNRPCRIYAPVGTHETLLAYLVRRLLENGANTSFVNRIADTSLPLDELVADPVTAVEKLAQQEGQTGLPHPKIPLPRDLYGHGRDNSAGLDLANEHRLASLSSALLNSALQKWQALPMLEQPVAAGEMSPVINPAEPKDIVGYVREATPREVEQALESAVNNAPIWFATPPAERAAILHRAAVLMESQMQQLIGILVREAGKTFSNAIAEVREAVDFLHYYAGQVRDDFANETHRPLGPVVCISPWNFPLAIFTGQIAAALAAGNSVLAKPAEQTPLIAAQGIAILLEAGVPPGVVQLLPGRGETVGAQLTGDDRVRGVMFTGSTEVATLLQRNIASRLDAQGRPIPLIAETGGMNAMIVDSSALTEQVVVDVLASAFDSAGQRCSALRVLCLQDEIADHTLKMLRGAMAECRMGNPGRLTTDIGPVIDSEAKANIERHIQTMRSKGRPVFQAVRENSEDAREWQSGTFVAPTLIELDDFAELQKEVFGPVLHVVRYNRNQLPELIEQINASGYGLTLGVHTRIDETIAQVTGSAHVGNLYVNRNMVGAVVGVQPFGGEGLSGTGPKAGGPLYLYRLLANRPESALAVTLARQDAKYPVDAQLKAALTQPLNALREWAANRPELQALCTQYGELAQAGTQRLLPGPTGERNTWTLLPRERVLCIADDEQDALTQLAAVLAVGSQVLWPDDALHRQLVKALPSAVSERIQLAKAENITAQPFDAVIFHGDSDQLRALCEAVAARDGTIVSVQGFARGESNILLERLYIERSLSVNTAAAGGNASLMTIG
UniProt P76403, sequence (P76403 whole entry): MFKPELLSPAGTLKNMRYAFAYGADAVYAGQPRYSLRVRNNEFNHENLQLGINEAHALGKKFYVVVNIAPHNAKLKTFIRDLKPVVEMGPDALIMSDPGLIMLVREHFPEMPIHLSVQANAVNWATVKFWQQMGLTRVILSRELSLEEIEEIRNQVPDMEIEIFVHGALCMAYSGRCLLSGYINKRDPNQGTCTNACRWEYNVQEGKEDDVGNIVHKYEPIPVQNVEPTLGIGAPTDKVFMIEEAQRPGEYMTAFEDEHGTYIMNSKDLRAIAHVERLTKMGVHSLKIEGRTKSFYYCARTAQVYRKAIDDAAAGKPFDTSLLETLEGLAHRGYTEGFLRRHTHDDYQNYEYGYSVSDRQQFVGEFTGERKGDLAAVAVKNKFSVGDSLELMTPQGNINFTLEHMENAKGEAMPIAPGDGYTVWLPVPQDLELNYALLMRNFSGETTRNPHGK
UniProt P0AAT4, sequence (P0AAT4 whole entry): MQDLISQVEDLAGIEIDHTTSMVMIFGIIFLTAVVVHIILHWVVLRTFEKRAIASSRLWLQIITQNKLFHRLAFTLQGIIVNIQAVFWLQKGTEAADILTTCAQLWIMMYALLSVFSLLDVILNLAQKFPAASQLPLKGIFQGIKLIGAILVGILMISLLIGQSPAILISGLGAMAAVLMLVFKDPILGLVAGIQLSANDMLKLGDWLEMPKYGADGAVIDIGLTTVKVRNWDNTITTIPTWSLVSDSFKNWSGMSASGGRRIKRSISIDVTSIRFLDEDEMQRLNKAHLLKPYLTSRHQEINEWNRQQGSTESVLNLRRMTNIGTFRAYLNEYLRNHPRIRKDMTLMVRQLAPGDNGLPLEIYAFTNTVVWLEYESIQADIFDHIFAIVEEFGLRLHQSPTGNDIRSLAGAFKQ
UniProt P39452, sequence (P39452 whole entry): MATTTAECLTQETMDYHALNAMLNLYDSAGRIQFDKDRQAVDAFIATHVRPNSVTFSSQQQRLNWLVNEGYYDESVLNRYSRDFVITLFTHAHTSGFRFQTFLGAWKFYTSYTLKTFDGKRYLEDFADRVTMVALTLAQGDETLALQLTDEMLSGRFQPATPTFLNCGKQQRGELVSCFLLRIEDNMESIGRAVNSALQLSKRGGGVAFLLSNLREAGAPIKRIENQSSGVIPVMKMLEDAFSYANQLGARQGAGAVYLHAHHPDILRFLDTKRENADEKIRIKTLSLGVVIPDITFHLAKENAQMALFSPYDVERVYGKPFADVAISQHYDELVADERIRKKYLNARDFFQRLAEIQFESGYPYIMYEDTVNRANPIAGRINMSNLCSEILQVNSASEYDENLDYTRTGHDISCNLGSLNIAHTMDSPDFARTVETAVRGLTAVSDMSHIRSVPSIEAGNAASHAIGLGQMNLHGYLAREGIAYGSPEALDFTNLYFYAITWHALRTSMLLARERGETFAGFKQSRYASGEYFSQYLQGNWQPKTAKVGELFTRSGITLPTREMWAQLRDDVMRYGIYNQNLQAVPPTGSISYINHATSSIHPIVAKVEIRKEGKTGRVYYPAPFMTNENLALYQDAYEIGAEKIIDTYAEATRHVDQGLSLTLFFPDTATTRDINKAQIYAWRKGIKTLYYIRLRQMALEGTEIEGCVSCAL
UniProt P28631, sequence (P28631 whole entry): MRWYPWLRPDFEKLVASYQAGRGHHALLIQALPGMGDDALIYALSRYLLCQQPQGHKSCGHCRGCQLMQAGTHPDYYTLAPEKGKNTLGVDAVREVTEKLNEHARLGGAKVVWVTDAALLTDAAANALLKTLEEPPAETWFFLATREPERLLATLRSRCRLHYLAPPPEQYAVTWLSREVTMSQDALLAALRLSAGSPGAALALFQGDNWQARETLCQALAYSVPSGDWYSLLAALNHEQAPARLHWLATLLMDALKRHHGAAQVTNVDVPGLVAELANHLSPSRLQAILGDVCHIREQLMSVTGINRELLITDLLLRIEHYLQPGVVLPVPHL
UniProt P77555, sequence (P77555 whole entry): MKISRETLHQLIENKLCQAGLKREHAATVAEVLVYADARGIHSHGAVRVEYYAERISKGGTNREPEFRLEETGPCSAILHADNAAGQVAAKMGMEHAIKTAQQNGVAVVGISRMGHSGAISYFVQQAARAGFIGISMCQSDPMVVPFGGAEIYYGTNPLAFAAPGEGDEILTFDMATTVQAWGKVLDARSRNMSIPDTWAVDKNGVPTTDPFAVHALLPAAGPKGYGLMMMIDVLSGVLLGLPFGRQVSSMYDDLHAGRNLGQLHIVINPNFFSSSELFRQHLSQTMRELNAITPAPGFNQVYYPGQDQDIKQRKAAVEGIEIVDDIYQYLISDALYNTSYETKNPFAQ
UniProt P75915, sequence (P75915 whole entry): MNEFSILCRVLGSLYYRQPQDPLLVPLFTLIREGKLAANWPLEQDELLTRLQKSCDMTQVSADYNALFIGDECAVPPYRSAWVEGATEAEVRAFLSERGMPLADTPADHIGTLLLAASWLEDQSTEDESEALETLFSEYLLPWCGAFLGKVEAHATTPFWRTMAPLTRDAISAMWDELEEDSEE
UniProt P37177, sequence (P37177 whole entry): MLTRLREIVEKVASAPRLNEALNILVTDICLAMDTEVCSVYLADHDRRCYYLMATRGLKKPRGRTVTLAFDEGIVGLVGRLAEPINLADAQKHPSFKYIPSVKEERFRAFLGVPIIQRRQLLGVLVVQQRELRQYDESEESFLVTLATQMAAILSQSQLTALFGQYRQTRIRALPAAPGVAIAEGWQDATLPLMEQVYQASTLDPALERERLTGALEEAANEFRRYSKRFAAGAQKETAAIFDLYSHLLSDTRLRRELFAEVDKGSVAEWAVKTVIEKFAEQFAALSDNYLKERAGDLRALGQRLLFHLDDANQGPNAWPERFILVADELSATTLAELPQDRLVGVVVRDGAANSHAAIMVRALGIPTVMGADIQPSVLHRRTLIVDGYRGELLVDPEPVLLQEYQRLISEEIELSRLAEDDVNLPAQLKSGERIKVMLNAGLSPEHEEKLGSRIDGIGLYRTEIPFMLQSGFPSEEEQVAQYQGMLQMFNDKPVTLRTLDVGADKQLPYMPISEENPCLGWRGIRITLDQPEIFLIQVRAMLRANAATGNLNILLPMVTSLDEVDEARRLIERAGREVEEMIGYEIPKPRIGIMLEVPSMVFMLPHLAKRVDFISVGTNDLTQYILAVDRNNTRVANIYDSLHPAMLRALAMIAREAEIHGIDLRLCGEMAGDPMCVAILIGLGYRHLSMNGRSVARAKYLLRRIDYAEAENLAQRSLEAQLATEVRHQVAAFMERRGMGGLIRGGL
UniProt P39177, sequence (P39177 whole entry): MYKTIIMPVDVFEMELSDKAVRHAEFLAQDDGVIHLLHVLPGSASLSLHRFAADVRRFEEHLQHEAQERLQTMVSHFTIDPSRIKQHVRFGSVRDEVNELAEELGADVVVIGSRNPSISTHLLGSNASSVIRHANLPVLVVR
UniProt P37051, sequence (P37051 whole entry): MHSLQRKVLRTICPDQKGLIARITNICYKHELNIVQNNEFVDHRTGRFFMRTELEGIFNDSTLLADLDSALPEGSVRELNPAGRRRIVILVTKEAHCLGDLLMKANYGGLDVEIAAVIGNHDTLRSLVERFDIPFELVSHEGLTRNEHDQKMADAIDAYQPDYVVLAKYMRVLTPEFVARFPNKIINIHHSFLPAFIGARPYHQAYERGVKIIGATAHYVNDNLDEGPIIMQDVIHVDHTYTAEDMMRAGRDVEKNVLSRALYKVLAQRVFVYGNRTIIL

Target | log2 fold change
UniProt P21893 (peptide sequence: DCNFPSK, peptide start residue: 181) | -0.813
UniProt P32144 (peptide sequence: NILLVADHTK, peptide start residue: 206) | -0.398
UniProt P36672 (peptide sequence: LRFVLNQPANARPK, peptide start residue: 33) | 0.581
UniProt P23841 (peptide sequence: LNMSQPPLSIHIK, peptide start residue: 31) | -0.876
UniProt P26365 (peptide sequence: SATGASVWVLSNR, peptide start residue: 277) | -0.606
UniProt P15034 (peptide sequence: QNLTAPATMIDWRPVVHEMR, peptide start residue: 155) | -0.448
UniProt P76043 (peptide sequence: ACSEPNPDYPR, peptide start residue: 284) | -1.41
UniProt P77735 (peptide sequence: LGMDYVDILQIHR, peptide start residue: 116) | -0.843
UniProt P76273 (peptide sequence: CGISNVALTHFDGR, peptide start residue: 165) | 0.512
UniProt P14294 (peptide sequence: VQTPVLGLVVR, peptide start residue: 198) | -0.642
UniProt P32143 (peptide sequence: AGIPDCDQTR, peptide start residue: 282) | -2.48
UniProt P39452 (peptide sequence: IIDTYAEATR, peptide start residue: 646) | -1.19
UniProt P0AEH3 (peptide sequence: VGQQLMSK, peptide start residue: 91) | 0.523
UniProt P00888 (peptide sequence: LLVVCGPCSIHDPETALEYARR, peptide start residue: 55) | 0.547
UniProt P46889 (peptide sequence: FRDNPSPLTVVLGK, peptide start residue: 957) | -1.51
UniProt P09147 (peptide sequence: REGDLPAYWADASKADR, peptide start residue: 292) | 0.627
UniProt P27129 (peptide sequence: DVEPMQEK, peptide start residue: 157) | -0.645
UniProt P37177 (peptide sequence: VANIYDSLHPAMLR, peptide start residue: 636) | 0.572
UniProt P36879 (peptide sequence: TYPGGVQALR, peptide start residue: 13) | -3.15
UniProt P52061 (peptide sequence: FHCVLVYLR, peptide start residue: 118) | -0.642
UniProt P39343 (peptide sequence: IKNNDHNHNTVDLGYQIYHGNTL, peptide start residue: 310) | -0.756
UniProt P37648 (peptide sequence: DKGLPEEEFNALVAQK, peptide start residue: 363) | 0.498
UniProt P00490 (peptide sequence: QCNPALAALLDK, peptide start residue: 460) | 1.07

Target | log2 fold change
UniProt P0AAS7 (peptide sequence: LEGWSESGAQAK, peptide start residue: 20) | -0.938
UniProt P45579 (peptide sequence: VAAAHAVHNGLTVLPQTEK, peptide start residue: 253) | 0.992
UniProt P28631 (peptide sequence: YLLCQQPQGHK, peptide start residue: 47) | -0.546
UniProt P37025 (peptide sequence: VVWLGMR, peptide start residue: 87) | -0.685
UniProt P31455 (peptide sequence: AYPGLVNVPR, peptide start residue: 290) | -1.05
UniProt P09546 (peptide sequence: IYAPVGTHETLLAYLVRR, peptide start residue: 539) | 0.991
UniProt P76403 (peptide sequence: SFYYCARTAQVYRK, peptide start residue: 294) | -0.632
UniProt P75960 (peptide sequence: LHGAHTVELNLEPSQVGNEFAEK, peptide start residue: 231) | 0.525
UniProt Q46906 (peptide sequence: AEGFFCIHR, peptide start residue: 99) | -0.839
UniProt P08201 (peptide sequence: LIVSEDNK, peptide start residue: 359) | 1.35
UniProt P39187 (peptide sequence: VLQHIAGR, peptide start residue: 63) | 0.842
UniProt P39359 (peptide sequence: EGDLATAATLNKK, peptide start residue: 229) | -1.33
UniProt P46850 (peptide sequence: KDAEVIDEIPMAYK, peptide start residue: 368) | -0.573
UniProt P39364 (peptide sequence: IIGQLMSDIR, peptide start residue: 82) | -0.915
UniProt P0A6H5 (peptide sequence: VQAIEKNR, peptide start residue: 113) | 1.65
UniProt P0AB96 (peptide sequence: LCRPSEVVLEILPDAQK, peptide start residue: 105) | 0.492
UniProt P0AC84 (peptide sequence: QINVFLR, peptide start residue: 212) | 0.46
UniProt P75785 (peptide sequence: SLGLTLNR, peptide start residue: 266) | -0.884
UniProt P76558 (peptide sequence: TNLFMKPIFSQAR, peptide start residue: 427) | 0.538
UniProt P39177 (peptide sequence: FEEHLQHEAQER, peptide start residue: 58) | -2.59
UniProt P38051 (peptide sequence: QAQQLGEWLMADDKNQR, peptide start residue: 267) | -0.448
UniProt P64624 (peptide sequence: QIVLNLYEK, peptide start residue: 192) | 0.361
UniProt P00452 (peptide sequence: FYDAVSTFK, peptide start residue: 196) | -3.51

Target | log2 fold change
UniProt P13009 (peptide sequence: DQVEDYAR, peptide start residue: 1198) | -1.27
UniProt P37051 (peptide sequence: TICPDQK, peptide start residue: 11) | -0.377
UniProt P77215 (peptide sequence: AWFTGGATAEK, peptide start residue: 11) | -0.425
UniProt P45395 (peptide sequence: LHVPLICITGRPESSMAR, peptide start residue: 122) | 1.09
UniProt P76027 (peptide sequence: GCPFQPR, peptide start residue: 298) | 1.56
UniProt P56580 (peptide sequence: KIVYITAGTRPAIVDK, peptide start residue: 26) | 1.13
UniProt P0AEE1 (peptide sequence: AIELKGHK, peptide start residue: 121) | 0.899
UniProt P0A800 (peptide sequence: IGNRFDLVLVAAR, peptide start residue: 13) | -0.922
UniProt P11557 (peptide sequence: AVSTLPADVQAK, peptide start residue: 402) | 0.435
UniProt P03813 (peptide sequence: YTMEQDFYR, peptide start residue: 127) | -0.699
UniProt P77555 (peptide sequence: VEYYAER, peptide start residue: 49) | -0.74
UniProt P33919 (peptide sequence: LLGLTATPFR, peptide start residue: 146) | -1.8
UniProt P77293 (peptide sequence: GILSWVGGK, peptide start residue: 179) | -0.543
UniProt P32157 (peptide sequence: YPVDVYTGK, peptide start residue: 3) | -0.765
UniProt P0AAT4 (peptide sequence: AHLLKPYLTSR, peptide start residue: 288) | 0.38
UniProt P75915 (peptide sequence: VLGSLYYR, peptide start residue: 10) | 0.747
UniProt P77775 (peptide sequence: TGVVLAPDGGILGK, peptide start residue: 163) | -0.725
UniProt Q46925 (peptide sequence: SQFAEAQR, peptide start residue: 53) | -0.663
UniProt P24192 (peptide sequence: PAPQQVCDDPR, peptide start residue: 310) | -0.597
UniProt P03024 (peptide sequence: HSVSTPSLEASHHATSD, peptide start residue: 327) | 0.482
UniProt P06959 (peptide sequence: VDFSKFGEIEEVELGR, peptide start residue: 392) | 0.812
